Test results: PubChem BioAssay
Calls of active or inactive are those of the source. Unless noted, the rule behind the calls is not given here.

How the values were obtained:
[1] = system: Wnt5a (protein binding on small-molecule microarray); experiment: Wnt5a binders on small-molecule microarray, primary screen, biophysical, 635/667 nm fluorescence (AID 1142); details: 635 nm fluorescence, higher = more signal;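 note: fluorescence read at 667 nm with signal to noise per printed feature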
[2] = cell viability in Huh7 cells, primary screen, cytotoxicity control for HCV replication inhibitor project, CellTiter-Glo luminescence, basal, 48 h (AID 1143); details: Huh7 HCV replicon, higher = more signal, called active from +8 up or from −8 down;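 note: Huh7 hepatoma cells carrying a hepatitis C replication reporter with no stimulus; test concentration not given here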
[3] = P. aeruginosa biofilm formation inhibitors, primary screen, PAO1 strain, BacTiter-Glo luminescence, LB-PBS (AID 1144); details: 12 h, higher = more signal
[4] = CREB reporter modulators without forskolin, primary screen, cell-based, PC12, CRE-LacZ reporter, unstimulated (AID 1145); details: no forskolin, luminescence, 4.5 h, higher = more signal, called active from +8 up or from −8 down
[5] = CREB reporter modulators under forskolin, primary screen, cell-based, PC12, CRE-LacZ reporter, forskolin-stimulated (AID 1146); details: luminescence, 4.5 h, higher = more signal, called active from +8 up or from −8 down;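 note: PC12 cells with 6xCRE LacZ reporter stimulated by forskolin 10 µM; beta-galactosidase reporter signal reflecting CREB driven transcription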
[6] = target: Streptavidin (Streptomyces avidinii) (UniProt P22629); experiment: streptavidin binders on small-molecule microarray, primary screen, artefact control for SMM compound annotation, biophysical, 635/667 nm fluorescence (AID 1147); details: streptavidin binding, higher = more signal;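 note: signal reflects streptavidin binding to arrayed compounds as a control protein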
Sequence of Streptavidin (Streptomyces avidinii) (P22629 whole entry, looked up): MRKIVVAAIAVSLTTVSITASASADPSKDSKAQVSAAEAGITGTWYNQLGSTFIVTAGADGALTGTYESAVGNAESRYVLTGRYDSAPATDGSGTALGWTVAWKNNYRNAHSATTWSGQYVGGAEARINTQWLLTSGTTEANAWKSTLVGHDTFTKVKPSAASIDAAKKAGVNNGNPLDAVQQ

[7] = small-molecule binders of probe aInhba, primary screen, biochemical, small-molecule microarray, 635/667 nm fluorescence (AID 1148); details: higher = more signal;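 note: score merges 667nm spot fluorescence with signal-to-noise for antibody binding to printed compounds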
Torsin-1A (Homo sapiens) [8] = target: Torsin-1A (Homo sapiens) (UniProt O14656); experiment: torsin A binders from cell lysate, primary screen, small-molecule microarray, wild-type, 635/667 nm (AID 1149); details: COS7 hTOR1A-WT lysate, 635 nm fluorescence, higher = more signal
Sequence of Torsin-1A (Homo sapiens) (O14656 whole entry, looked up): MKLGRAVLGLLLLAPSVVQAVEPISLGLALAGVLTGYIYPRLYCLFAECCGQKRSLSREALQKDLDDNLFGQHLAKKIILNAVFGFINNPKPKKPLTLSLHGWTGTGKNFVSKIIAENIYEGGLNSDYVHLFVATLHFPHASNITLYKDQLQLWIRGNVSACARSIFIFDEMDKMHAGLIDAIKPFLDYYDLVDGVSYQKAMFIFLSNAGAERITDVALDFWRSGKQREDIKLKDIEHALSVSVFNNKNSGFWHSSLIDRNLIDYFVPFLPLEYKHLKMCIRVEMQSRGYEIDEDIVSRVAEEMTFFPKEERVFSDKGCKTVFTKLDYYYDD

Torsin-1A (Homo sapiens) [9] = target: Torsin-1A (Homo sapiens) (UniProt O14656); experiment: small-molecule binders of mutant TOR1A in lysate, primary screen, cell lysate, small-molecule microarray, COS7 lysate, 635/667 nm fluorescence (AID 1150); details: COS7 hTOR1A mutant lysate, 635 nm fluorescence, higher = more signal;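 note: score pools 667 nm emission and signal to noise measuring lysate protein binding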
[10] = system: Sonic hedgehog protein (Shh); experiment: small-molecule binders of Shh protein, primary screen, biochemical, small-molecule microarray, 635/667 nm fluorescence (AID 1151); details: small-molecule microarray binding, 635 nm fluorescence; higher = more signal;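 note: Shh protein binding to compounds spotted on small-molecule microarray slides; score combines spot fluorescence intensity with signal-to-noise across triplicate slides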
[11] = E. coli DRC41 culture turbidity changes, primary screen, E. coli filamentation inducer project, strain DRC41, OD650, 48 h (AID 1152);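 note: E. coli MC1000 strain DRC41 lacking acrAB efflux pump and sulA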; details: E. coli DRC41 (acrAB sulA), higher = more signal, called active from +8 up or from −8 down
[12] = small-molecule binders of probe aLefty1, primary screen, biochemical, small-molecule microarray, 635/667 nm fluorescence (AID 1153); details: higher = more signal;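 note: score merges spot fluorescence with signal-to-noise ratio from the scanned slide images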
[13] = PSAC antagonists in infected red cells, primary screen, cell-based, P. falciparum Indochina, OD700, 1 h (AID 1154); details: P. falciparum Indochina infected RBC osmotic lysis, higher = more signal, called active from +8 up or from −8 down
[14] = PSAC antagonists in infected red cells, primary screen, cell-based, P. falciparum Indochina, OD700, 2 h (AID 1155);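 note: lysis reports solute entry through the parasite surface anion channel PSAC; channel blockers reduce lysis of infected cells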; details: P. falciparum Indochina infected erythrocytes, osmotic lysis OD700; higher = more signal, called active from +8 up or from −8 down
[15] = osmotic lysis modulators in infected erythrocytes, primary screen, PSAC antagonist project, cell-based, P. falciparum Indochina, OD700, 3 h (AID 1156); details: higher = more signal, called active from +8 up or from −8 down
[16] = PSAC antagonists in infected red cells, primary screen, cell-based, P. falciparum Indochina, OD700, 18 h (AID 1157); details: P. falciparum Indochina infected erythrocytes, osmotic lysis OD700, 18 h; higher = more signal, called active from +8 up or from −8 down
[17] = modulators of S6 phosphorylation in cells, primary screen, cell-based, A549, cytoblot, luminescence, serum-stimulated (AID 1158); details: A549 phospho-S6 cytoblot, 5 h, higher = more signal;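 note: serum-stimulated A549 lung adenocarcinoma cells; signal is phosphorylated S6 detected by cytoblot immunostaining with HRP secondary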
[18] = target: NADPH oxidase 2 (Homo sapiens) (UniProt P04839); experiment: NOX2-dependent H2O2 signal modulators, primary screen, NOX inhibitor project, cell-based, HEK293-NOX2, PMA-stimulated, Amplex Red fluorescence (AID 1159); details: 45 min, higher = more signal, called active from +8 up or from −8 down; note: test concentration not given here
Sequence of NADPH oxidase 2 (Homo sapiens) (P04839 whole entry, looked up): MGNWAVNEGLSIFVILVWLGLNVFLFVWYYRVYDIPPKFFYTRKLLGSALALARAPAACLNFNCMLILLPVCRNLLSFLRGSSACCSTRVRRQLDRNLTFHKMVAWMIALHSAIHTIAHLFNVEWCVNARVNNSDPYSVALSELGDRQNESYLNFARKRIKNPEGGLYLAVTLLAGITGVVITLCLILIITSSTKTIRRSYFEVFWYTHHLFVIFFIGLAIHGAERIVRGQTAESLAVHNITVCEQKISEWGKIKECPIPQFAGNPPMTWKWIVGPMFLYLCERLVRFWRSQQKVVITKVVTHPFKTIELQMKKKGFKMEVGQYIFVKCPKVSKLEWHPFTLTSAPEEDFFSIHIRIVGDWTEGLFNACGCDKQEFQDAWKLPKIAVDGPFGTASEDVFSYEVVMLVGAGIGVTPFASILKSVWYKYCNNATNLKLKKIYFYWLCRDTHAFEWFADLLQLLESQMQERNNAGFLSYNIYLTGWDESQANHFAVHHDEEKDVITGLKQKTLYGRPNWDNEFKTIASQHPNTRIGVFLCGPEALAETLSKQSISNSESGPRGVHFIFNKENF

[19] = target: NADPH oxidase 4 (Homo sapiens) (UniProt Q9NPH5); experiment: NOX4-dependent H2O2 signal modulators, primary screen, NOX inhibitor project, cell-based, HEK293-NOX4, tetracycline-induced, Amplex Red fluorescence (AID 1160); details: 45 min, higher = more signal, called active from +8 up or from −8 down
Sequence of NADPH oxidase 4 (Homo sapiens) (Q9NPH5 whole entry, looked up): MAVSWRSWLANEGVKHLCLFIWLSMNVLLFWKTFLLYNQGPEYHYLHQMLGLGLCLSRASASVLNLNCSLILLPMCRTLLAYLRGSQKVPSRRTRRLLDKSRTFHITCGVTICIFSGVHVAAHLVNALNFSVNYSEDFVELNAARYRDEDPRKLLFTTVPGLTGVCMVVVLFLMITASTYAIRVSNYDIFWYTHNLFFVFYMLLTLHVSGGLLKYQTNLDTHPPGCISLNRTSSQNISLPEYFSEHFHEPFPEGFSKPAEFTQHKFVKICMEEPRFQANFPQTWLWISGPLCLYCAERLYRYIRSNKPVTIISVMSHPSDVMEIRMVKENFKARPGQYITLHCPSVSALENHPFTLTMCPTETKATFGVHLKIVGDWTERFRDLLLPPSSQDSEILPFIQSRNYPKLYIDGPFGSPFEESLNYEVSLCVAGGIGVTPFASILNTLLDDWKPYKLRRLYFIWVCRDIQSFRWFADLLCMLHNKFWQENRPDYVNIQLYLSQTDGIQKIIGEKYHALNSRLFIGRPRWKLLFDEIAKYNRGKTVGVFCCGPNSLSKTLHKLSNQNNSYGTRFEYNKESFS

[20] = target: NADPH oxidase 5 (Homo sapiens) (UniProt Q96PH1); experiment: NOX5-dependent H2O2 signal modulators, primary screen, NOX inhibitor project, cell-based, HEK293-NOX5, Amplex Red fluorescence (AID 1161); details: HEK293-NOX5, ionomycin, 45 min, higher = more signal
Sequence of NADPH oxidase 5 (Homo sapiens) (Q96PH1 whole entry, looked up): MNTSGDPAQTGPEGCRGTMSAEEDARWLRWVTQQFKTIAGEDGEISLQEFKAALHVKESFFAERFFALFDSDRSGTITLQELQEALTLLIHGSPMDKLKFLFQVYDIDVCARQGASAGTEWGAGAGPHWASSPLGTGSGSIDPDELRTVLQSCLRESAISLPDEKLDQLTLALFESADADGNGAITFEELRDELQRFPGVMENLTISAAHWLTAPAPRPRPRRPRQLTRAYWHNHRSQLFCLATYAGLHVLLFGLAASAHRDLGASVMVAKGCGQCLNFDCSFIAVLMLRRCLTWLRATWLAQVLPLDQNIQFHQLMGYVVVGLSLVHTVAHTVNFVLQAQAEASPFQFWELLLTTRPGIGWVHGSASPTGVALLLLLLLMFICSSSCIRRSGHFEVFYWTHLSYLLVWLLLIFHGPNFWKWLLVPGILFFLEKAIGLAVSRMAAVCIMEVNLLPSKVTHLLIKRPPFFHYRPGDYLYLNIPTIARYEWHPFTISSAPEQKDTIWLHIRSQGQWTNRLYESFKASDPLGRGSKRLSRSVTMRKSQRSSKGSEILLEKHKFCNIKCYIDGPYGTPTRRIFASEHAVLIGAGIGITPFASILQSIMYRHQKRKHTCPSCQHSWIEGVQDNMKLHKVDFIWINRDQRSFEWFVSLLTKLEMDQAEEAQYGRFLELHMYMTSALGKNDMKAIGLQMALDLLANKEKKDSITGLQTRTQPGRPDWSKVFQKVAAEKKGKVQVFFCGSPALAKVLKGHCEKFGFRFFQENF

SMILES	composite z-score [1]	z-score [2]	z-score [3]	z-score [4]	z-score [5]	composite z-score [6]	composite z-score [7]	composite z-score (Torsin-1A (Homo sapiens) [8])	composite z-score (Torsin-1A (Homo sapiens) [9])	composite z-score [10]	z-score [11]	composite z-score [12]	z-score [13]	z-score [14]	z-score [15]	z-score [16]	z-score [17]	z-score [18]	z-score [19]	z-score [20]
COc1ccc([Si](C)(C)[C@@H]2[C@@H](CCO)O[C@]3(C(=O)N(Cc4ccccc4)c4ccc(N5C(=O)COc6ccccc65)cc43)[C@H]2C)cc1	0.0063	-6.38 (inactive)	-0.617 (inactive)	-0.636 (inactive)	0.0638 (inactive)	0.104	-0.0832	-0.0843	-0.309	0.693	2.1 (inactive)	-0.435	3.28 (inactive)	2.11 (inactive)	0.364 (inactive)	1.78 (inactive)	0.631	0.883 (inactive)	1.33 (inactive)	1.42
CCCC[C@@H](O)C1=C(COc2ccccc2)Cn2c(=O)n(-c3ccccc3)c(=O)n2[C@H]1CO	-0.154	-1.86 (inactive)	-0.569 (inactive)	1.67 (inactive)	-1.23 (inactive)	-0.447	-0.0762	-0.218	-0.348	-0.0649	2.85 (inactive)	-0.275	2.58 (inactive)	-0.478 (inactive)	-0.34 (inactive)	-2.27 (inactive)	0.814	-0.809 (inactive)	0.33 (inactive)	-0.235
CC(C)(C)OC(=O)CC[C@@]1(C(=O)N2CCCCC2)N=C(c2ccc(OCCCO)cc2)O[C@@H]1c1ccccc1N=[N+]=[N-]	0.258	-2.66 (inactive)	-0.197 (inactive)	0.227 (inactive)	-1.62 (inactive)	2.05	0.401	0.332	0.827	0.292	1.71 (inactive)	0.432	30.3 (active)	29.3 (active)	2.26 (inactive)	8.44 (active)	-0.0394	-2.98 (inactive)	1.03 (inactive)	-1.47
COC(=O)c1c(CC[C@@H](CO)NC(=O)N[C@@H](C)Cn2cc(C3(O)CCCC3)nn2)oc(C(C)=O)c1C(=O)OC	-0.22	-2.75 (inactive)	-0.0355 (inactive)	0.861 (inactive)	-0.144 (inactive)	0.0648	0.117	0.862	0.277	2.16	-0.274 (inactive)	0.0561	1.88 (inactive)	-0.8 (inactive)	0.816 (inactive)	-1.45 (inactive)	2.2	-2.54 (inactive)	-1.84 (inactive)	-2.35
COC(=O)c1ccc(OC)c(/C=C\CC(CCc2ccccc2)OC(C)=O)c1 (stereo not given)	-0.526	-0.785 (inactive)	0.245 (inactive)	1.04 (inactive)	-0.0403 (inactive)	0.245	-0.182	-0.813	-0.152	0.482	-0.601 (inactive)	-0.456	8.9 (active)	0.865 (inactive)	-0.297 (inactive)	0.0093 (inactive)	-0.0781	-0.135 (inactive)	0.424 (inactive)	-0.983
CC(C)CCC[C@@H](C)[C@H]1CC[C@@]2(C)C3=C(CC[C@]12C)[C@@]1(C)CC[C@H](OC(=O)C(C)(C)C)C(C)(C)C1CC3 (stereo not given in full)	0.228	-2.46 (inactive)	-0.738 (inactive)	0.12 (inactive)	-1.2 (inactive)	0.122	-0.186	0.89	0.31	0.836	0.836 (inactive)	-0.374	-0.0452 (inactive)	-0.698 (inactive)	-0.647 (inactive)	-1.07 (inactive)	2.9	0.249 (inactive)	0.4 (inactive)	1.29
CO[C@H]1O[C@H](CO)[C@@H](OC(=O)Nc2ccc(C(F)(F)F)cc2)[C@H](OC(=O)Nc2ccccc2)[C@H]1OC(=O)Nc1ccccc1	0.71	-5.9 (inactive)	-0.109 (inactive)	3.11 (inactive)	-1.51 (inactive)	1.22	0.3	0.386	0.183	1.2	-1.41 (inactive)	1.14	4.63 (inactive)	1.22 (inactive)	-2.03 (inactive)	0.887 (inactive)	0.121	-5.31 (inactive)	-1.39 (inactive)	-1.85
NC(=O)NCC#Cc1ccc2c(c1)[C@]1(C(=O)N2)[C@H](c2ccc(OCCO)cc2)N2[C@H](c3ccccc3)[C@H](c3ccccc3)OC(=O)[C@H]2[C@@H]1C(=O)N1CCN(c2ncccn2)CC1	0.132	0.342 (inactive)	-0.724 (inactive)	-0.491 (inactive)	-0.301 (inactive)	-0.373	0.15	0.539	0.673	1.5	0.811 (inactive)	0.538	3.03 (inactive)	1.1 (inactive)	0.454 (inactive)	0.516 (inactive)	0.0981	1.75 (inactive)	1.48 (inactive)	0.41
CCCNC(=O)[C@@]1(Sc2ccc(C)cc2)CC(=O)N(Cc2ccccc2)[C@@H]1c1ccc(CO)cc1I	0.308	-1.81 (inactive)	0.029 (inactive)	0.0655 (inactive)	1.08 (inactive)	0.203	-0.0221	0.123	0.485	1.96	-0.383 (inactive)	-0.0573	6.23 (inactive)	0.815 (inactive)	-0.713 (inactive)	0.206 (inactive)	-0.374	1.04 (inactive)	-1.94 (inactive)	1.79
